Data reported in the supplement of paper PMC9694430.
Where a name gives a salt, the structure may show the parent alone.

What was measured:
Assay in all cases: thermal shift delta Tm vs DMSO control; higher = stronger stabilization (binding)
Conditions in all cases: 12.5 µM; protein concentration 2 µM
[1] = tested on: LOC_OS02G45750-cb003
Procedure, shortened: (§1)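 Rice kinase domain constructs were expressed in E. coli, purified, and tested by differential scanning fluorimetry with compound added in DMSO. Each well of a 96-well plate held 19.5 μl of 2 μM kinase in 100 mM potassium phosphate pH 7.5, 150 mM NaCl, 10% glycerol and 5 × SYPRO Orange, and fluorescence was read from 25°C to 95°C at 0.05°C/s. The melting temperature shift is the mean of triplicates, taken against protein with DMSO alone after Boltzmann fitting.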

[2] = tested on: LOC_OS02G54510-cb004
Procedure, shortened: as §1

[3] = tested on: LOC_OS03G04050-cb001
Procedure, shortened: as §1

[4] = tested on: LOC_OS03G12390-cb001
Procedure, shortened: as §1

[5] = tested on: LOC_OS03G27990-cb004
Procedure, shortened: as §1

[6] = tested on: LOC_OS03G50450-cb001
Procedure, shortened: as §1

[7] = tested on: LOC_OS03G50810-cb003
Procedure, shortened: as §1

[8] = tested on: LOC_OS04G35114-cb001
Procedure, shortened: as §1

[9] = tested on: T1, LOC_OS04G38480-cb003
T1 sequence (whole entry): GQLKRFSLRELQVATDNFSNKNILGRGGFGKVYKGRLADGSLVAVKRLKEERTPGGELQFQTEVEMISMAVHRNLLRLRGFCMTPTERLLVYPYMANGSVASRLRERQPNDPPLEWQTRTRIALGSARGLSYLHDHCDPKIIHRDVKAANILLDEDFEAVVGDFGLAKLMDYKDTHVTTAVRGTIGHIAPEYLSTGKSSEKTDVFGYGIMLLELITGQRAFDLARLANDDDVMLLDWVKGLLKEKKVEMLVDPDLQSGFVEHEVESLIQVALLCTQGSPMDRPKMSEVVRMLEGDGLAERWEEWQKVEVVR
Procedure, shortened: as §1

[10] = tested on: T2, LOC_OS04G41100-cb001
T2 sequence (whole entry): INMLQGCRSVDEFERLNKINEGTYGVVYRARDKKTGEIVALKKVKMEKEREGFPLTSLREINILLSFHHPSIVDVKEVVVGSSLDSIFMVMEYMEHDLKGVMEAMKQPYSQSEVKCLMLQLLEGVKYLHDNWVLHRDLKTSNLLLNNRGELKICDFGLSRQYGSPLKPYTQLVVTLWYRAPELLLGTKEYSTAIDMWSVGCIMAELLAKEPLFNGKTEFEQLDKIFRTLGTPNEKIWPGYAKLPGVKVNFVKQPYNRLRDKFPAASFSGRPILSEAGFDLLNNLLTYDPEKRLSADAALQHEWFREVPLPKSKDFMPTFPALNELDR
Procedure, shortened: as §1

[11] = tested on: LOC_OS04G57630-cb004
Procedure, shortened: as §1

[12] = tested on: LOC_OS05G07850-cb002
Procedure, shortened: as §1

[13] = tested on: LOC_OS05G16824-cb004
Procedure, shortened: as §1

[14] = tested on: LOC_OS05G28520-cb001
Procedure, shortened: as §1

[15] = tested on: LOC_OS05G30820-cb001
Procedure, shortened: as §1

[16] = tested on: LOC_OS05G43570-cb004
Procedure, shortened: as §1

[17] = tested on: LOC_OS06G16330-cb003
Procedure, shortened: as §1

[18] = tested on: T3, LOC_OS06G22820-cb001
T3 sequence (whole entry): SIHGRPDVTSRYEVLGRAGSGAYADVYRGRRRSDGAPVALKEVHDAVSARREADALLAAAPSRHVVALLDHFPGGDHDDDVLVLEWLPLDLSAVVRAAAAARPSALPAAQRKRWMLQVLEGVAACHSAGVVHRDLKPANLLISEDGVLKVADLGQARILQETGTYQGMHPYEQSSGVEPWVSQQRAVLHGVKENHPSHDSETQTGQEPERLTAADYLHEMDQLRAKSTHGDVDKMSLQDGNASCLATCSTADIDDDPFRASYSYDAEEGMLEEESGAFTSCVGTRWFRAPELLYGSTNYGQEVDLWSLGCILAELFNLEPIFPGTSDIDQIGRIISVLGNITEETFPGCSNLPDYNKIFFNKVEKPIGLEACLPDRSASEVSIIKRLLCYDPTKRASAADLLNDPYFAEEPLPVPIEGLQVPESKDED
Procedure, shortened: as §1

[19] = tested on: LOC_OS07G06570-cb004
Procedure, shortened: as §1

[20] = tested on: LOC_OS07G07230-cb001
Procedure, shortened: as §1

Chain of LOC_OS06G16330-cb003 (as listed by the source): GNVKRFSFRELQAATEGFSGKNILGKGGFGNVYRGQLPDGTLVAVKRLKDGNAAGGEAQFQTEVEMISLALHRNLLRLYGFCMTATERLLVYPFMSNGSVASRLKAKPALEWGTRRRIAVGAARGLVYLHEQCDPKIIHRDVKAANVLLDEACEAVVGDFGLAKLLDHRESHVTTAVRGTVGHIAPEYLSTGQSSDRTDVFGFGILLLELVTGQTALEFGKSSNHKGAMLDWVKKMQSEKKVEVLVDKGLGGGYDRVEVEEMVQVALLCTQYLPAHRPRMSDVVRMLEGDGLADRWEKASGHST

| Compound | thermal shift delta Tm [1] [°C] | thermal shift delta Tm [2] [°C] | thermal shift delta Tm [3] [°C] | thermal shift delta Tm [4] [°C] | thermal shift delta Tm [5] [°C] | thermal shift delta Tm [6] [°C] | thermal shift delta Tm [7] [°C] | thermal shift delta Tm [8] [°C] | thermal shift delta Tm [9] [°C] | thermal shift delta Tm [10] [°C] | thermal shift delta Tm [11] [°C] | thermal shift delta Tm [12] [°C] | thermal shift delta Tm [13] [°C] | thermal shift delta Tm [14] [°C] | thermal shift delta Tm [15] [°C] | thermal shift delta Tm [16] [°C] | thermal shift delta Tm [17] [°C] | thermal shift delta Tm [18] [°C] | thermal shift delta Tm [19] [°C] | thermal shift delta Tm [20] [°C] |
| --- | --- | --- | --- | --- | --- | --- | --- | --- | --- | --- | --- | --- | --- | --- | --- | --- | --- | --- | --- | --- |
| CS(=O)(=O)N1CCN(Cc2cc3nc(-c4cccc5[nH]ncc45)nc(N4CCOCC4)c3s2)CC1 [Pictilisib (GDC-0941)] | 0.86 | 0.25 | 0.28 | 0.14 | 0.17 | 0.22 | 1.56 | 1.73 | -0.11 | 0.72 | -0.38 | 5.5 | 0.86 | 0.48 | 0.36 | 0.46 | 0.57 | 0.43 | 0.46 | 0.23 |
| CCCCCCCCCCCCCCCCn1cc[n+](Cc2ccccc2)c1C | -1.15 | -1.83 | -4.41 | -3.77 | 0.11 | -1.25 | -4.07 | -2.5 | -5.2 | -1.35 | -3.77 | 0.19 |  | -2.62 | -1.41 | -3.26 | -4.53 | -0.65 | -1.18 | -0.82 |
| C[C@H]1CNCCCN1S(=O)(=O)c1cccc2cncc(F)c12 [Ripasudil (K-115) hydrochloride dihydrate] | 0.9 | -0.02 | 0.39 | 0.39 | 0.16 | 0.22 | 0.68 | 0.3 | 1.26 | 0.24 | 0.43 | 3.53 | -0.98 | 0.51 | 0.26 | 0.76 | 0.41 | 0.46 | 0.19 | 0.2 |
| CC(C)(C)c1ccc(S(=O)(=O)/C=C/C#N)cc1 | -0.34 | 1.26 | 0.18 | -0.99 | -0.83 | 0.05 | -1.59 | -1.78 | 1.74 | -0.39 | 0.92 | 0.97 |  | -0.58 | -0.04 | 0.04 | 0.83 | -0.39 | 0.39 | -0.18 |
| CO[C@@H](C(=O)N1Cc2[nH]nc(NC(=O)c3ccc(N4CCN(C)CC4)cc3)c2C1)c1ccccc1 | 6.97 | 0.95 | 0.25 | 4.21 | 0.41 | -0.04 | 3.61 | 4.16 | 2.5 | 1.51 | 2.02 | 6.58 | 5.14 | 0.31 | 0.48 | 0.25 | 7.87 | 2.69 | 0.66 | 0 |
